28 molecules from PubChem BioAssay (NCATS) can be followed below.

Records with an inconclusive call do not appear. Activity calls are given as the source filed them. Calls come from the whole dose curve; as a rule, active = well fitted inhibition curve with a large enough effect; inconclusive = small, poorly fitted or top-dose-only effect; inactive = flat fitted curve, though single readings scatter.

Assay in all cases: qHTS profiling for inhibitors of Plasmodium falciparum proliferation (AID 504749); note: nearly all actives have a fitted effect of over 60% in size
What all share (conditions): P. falciparum in erythrocytes, SYBR Green DNA, 72 h; series mostly up to 28.7 µM
(In qHTS, concentration-response curves come from the screen itself.)

For one assay, the system named is CP325. In outline:
(§1)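 Readout was DNA-dye fluorescence from lysed cultures, ex 485/em 535 nm. Parasitized red cells had grown 72 h with compound; data scaled between 0.29 uM artemisinin and DMSO wells and corrected using vehicle-only plates.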

Another assay relates to CP329. In outline:
as §1

A further assay deals with CP335. In outline:
as §1

The test system of another assay is DFO2036. In a few lines:
as §1

The next assay deals with DIV14. In a few lines: as §1
A further assay concerns DIV17. In a few lines:
as §1

The subject of another assay is DIV30. In a few lines: as §1
The test system of a further assay is Dd2. In outline:
as §1

The subject of the next assay is ECU. In a few lines:
as §1

The next assay deals with FAB9. In outline: as §1
Potency is the fitted concentration of half-maximal effect.

Turning to `Cc1cn[nH]c1`, the Potency result in the assay on CP325, in the assay with CP335, in the assay on DFO2036, with DIV14, in the assay with DIV17 and with DIV30 was “inactive” each time. For the same molecule, the Potency entry in the assay on Dd2, in the assay with ECU and in the assay on FAB9 was “inactive” in each case. Further, in the assay with CP329, the result was inactive.
`Cc1ccc(N(CC2=NCCN2)c2cccc(O)c2)cc1`: the Potency entry in the assay with CP325, in the assay with CP335, in the assay on DFO2036, in the assay with DIV14, in the assay on DIV17 and in the assay on DIV30 was “inactive” throughout. Besides, the Potency entry with Dd2, with ECU and with FAB9 was “inactive” each time. The molecule was called inactive in the assay with CP329.
Consider `Nc1nc2c(ncn2COCCO)c(=O)[nH]1`, for which the Potency entry in the assay with CP325, with CP335, in the assay with DFO2036, with DIV14, in the assay on DIV17 and with DIV30 was “inactive” throughout. Besides, the Potency entry in the assay with Dd2, with ECU and with FAB9 was “inactive” throughout. In addition, in the assay with CP329, the result was inactive.
Take `N=c1nc(N2CCCCC2)cc(N)n1O`: the Potency entry with CP325, with CP335, in the assay on DFO2036, with DIV14, in the assay on DIV17 and in the assay with DIV30 was “inactive” throughout. In addition, the Potency entry in the assay on Dd2, in the assay on ECU and in the assay on FAB9 was “inactive” each time. The molecule was classed as inactive in the assay on CP329.
For the molecule `CN1CCN(CCCN2c3ccccc3Sc3ccc(C(F)(F)F)cc32)CC1`, the Potency is 5.36 µM (active) in the assay on CP335; 8.91 µM (active) in the assay with DFO2036; 8.49 µM (active) in the assay with DIV14; 7.57 µM (active) in the assay with DIV17; 16.9 µM (active) in the assay on DIV30; 12.6 µM (active) with Dd2. In addition, the Potency entry with FAB9 is “inactive”.
Take `CCOC(=O)N1CCC(=C2c3ccc(Cl)cc3CCc3cccnc32)CC1`: the Potency entry in the assay on DFO2036 and with FAB9 was “inactive” each time. Further, the Potency in the assay on DIV14 was 7.57 µM (active); with DIV17 it was 9.53 µM (active); with DIV30, 13.5 µM (active); with ECU, 12.6 µM (active).
Regarding `C1COC(NC(C2CC2)C2CC2)=N1`, the Potency entry in the assay on CP335, with DIV30, with Dd2 and in the assay with FAB9 was “inactive” each time.
Regarding `Clc1ccc(Nc2nnc(Cc3ccncc3)c3ccccc23)cc1`, the Potency result in the assay on CP325, with DFO2036 and in the assay on FAB9 was “inactive” throughout. In addition, in the assay on CP329, the molecule was classed as inactive. For the same molecule, in the assay with ECU, the Potency was 14.1 µM (active).
On to `Nc1nc2ccc(OC(F)(F)F)cc2s1`, for which the Potency result in the assay with CP325, with CP335, with DFO2036, in the assay with DIV17, in the assay with DIV30 and in the assay on Dd2 was “inactive” in each case. The Potency result with ECU and in the assay on FAB9 was “inactive” in each case. In the assay on CP329, the call was inactive.
For the molecule `CC(=O)Oc1ccccc1C(=O)O`, the Potency entry with CP325, with CP335, in the assay on DFO2036, with DIV14, in the assay on DIV17 and in the assay with DIV30 was “inactive” in each case. The Potency entry with Dd2, in the assay with ECU and with FAB9 was “inactive” in each case. For the same molecule, the call with CP329 was inactive.
Take `CCCc1nc2c(C)cc(-c3nc4ccccc4n3C)cc2n1Cc1ccc(-c2ccccc2C(=O)O)cc1`: the Potency result in the assay on CP325 and in the assay on FAB9 was “inactive” in each case. Also, the call in the assay with CP329 was inactive. The Potency with CP335 was 6.01 µM (active); with DIV17, 0.675 µM (active); with Dd2 it was 5.01 µM (active).
Regarding `CCOC(=O)C1=C[C@@]2(CC)CCCN3CCc4c(n1c1ccccc41)[C@H]32`, the Potency is 9.53 µM (active) with CP325; 12 µM (active) in the assay with CP335; 13.5 µM (active) in the assay on DIV14; 7.57 µM (active) with DIV17; 12 µM (active) in the assay with DIV30.
Turning to `Cc1c(C)c2c(c(C)c1O)CCC(C)(COc1ccc(CC3SC(=O)NC3=O)cc1)O2` (stereo not given), the Potency entry in the assay with CP325, with CP335, in the assay with DFO2036 and in the assay on FAB9 was “inactive” throughout. Further, the molecule was called inactive in the assay on CP329. In addition, the Potency with DIV14 is 15.1 µM (active).
Turning to `NC[C@H](O)c1ccc(O)c(O)c1`, the Potency result in the assay with CP325, in the assay with CP335, in the assay with DFO2036, in the assay on DIV17, with DIV30 and in the assay on Dd2 was “inactive” throughout. Also, the Potency entry in the assay on ECU and in the assay with FAB9 was “inactive” each time. The result in the assay on CP329 was inactive.
Take `O=NN(CCCl)C(=O)NCCCl`: the Potency result with CP325, with DIV14, with DIV17, in the assay on DIV30, with Dd2 and in the assay on ECU was “inactive” each time. For the same molecule, in the assay with FAB9, the Potency result was “inactive”. Also, in the assay on CP329, the outcome was inactive.
For `CNC[C@H](O)c1cccc(O)c1`, the Potency result in the assay on CP325, with DFO2036, in the assay with DIV14, with DIV17, in the assay on DIV30 and with Dd2 was “inactive” in each case. Moreover, the Potency entry in the assay with ECU and in the assay with FAB9 was “inactive” in each case. The molecule was classed as inactive with CP329.
For the molecule `Cn1cnc([N+](=O)[O-])c1Sc1ncnc2nc[nH]c12`, the Potency result in the assay with CP325, in the assay with CP335, in the assay with DFO2036, in the assay with DIV14, with DIV30 and with Dd2 was “inactive” in each case. In addition, the Potency entry in the assay on FAB9 is “inactive”. Moreover, the outcome with CP329 was inactive. Besides, the Potency with ECU is 8.91 µM (active).
Regarding `Cc1oncc1C(=O)Nc1ccc(C(F)(F)F)cc1`, the Potency result with CP325, in the assay with CP335, in the assay with DFO2036, in the assay with DIV14, in the assay on DIV30 and with Dd2 was “inactive” throughout. In addition, the Potency entry in the assay on ECU and with FAB9 was “inactive” in each case. The molecule was classed as inactive in the assay on CP329.
On to `CC(C)C[C@H](NC(=O)[C@@H](O)[C@H](N)Cc1ccccc1)C(=O)O`, for which the Potency in the assay on CP325 was 6.75 µM (active); in the assay with CP335 it was 6.01 µM (active); in the assay on DFO2036 it was 5.62 µM (active); in the assay on DIV14 it was 4.78 µM (active); in the assay with DIV17, 6.75 µM (active); with DIV30 it was 6.01 µM (active). In addition, the Potency is 3.16 µM (active) in the assay on Dd2, 7.94 µM (active) with ECU and 10 µM (active) in the assay on FAB9.
Consider `Cc1ccccc1C(OCCN(C)C)c1ccccc1` (stereo not given), for which the Potency is 6.75 µM (active) in the assay with DIV14 and 7.57 µM (active) in the assay with DIV17. Further, the Potency result in the assay on Dd2, in the assay on ECU and in the assay with FAB9 was “inactive” throughout.
For `Cc1cc2c(C(C)C)c(O)c(O)c(C=O)c2c(O)c1-c1c(C)cc2c(C(C)C)c(O)c(O)c(C=O)c2c1O`, the Potency with Dd2 was 11.2 µM (active). Also, in the assay with FAB9, the Potency result is “inactive”.
For `O=C1CCc2cc(OCCCCc3nnnn3C3CCCCC3)ccc2N1`, the Potency result in the assay with CP325, in the assay with CP335, with DIV14, with DIV17 and in the assay with DIV30 was “inactive” in each case. For the same molecule, the result in the assay on CP329 was inactive.
On to `CCCc1nn(C)c2c(=O)[nH]c(-c3cc(S(=O)(=O)N4CCN(C)CC4)ccc3OCC)nc12`, for which the Potency entry in the assay on CP325, with CP335, in the assay with DFO2036, with DIV14, in the assay on DIV17 and with Dd2 was “inactive” each time. Further, the Potency result in the assay on ECU and with FAB9 was “inactive” each time. Moreover, the molecule was classed as inactive in the assay with CP329.
For the molecule `NC(N)=NC(=O)c1nc(Cl)c(N)nc1N`, the molecule was called inactive in the assay on CP329. In addition, the Potency with DIV14 is 9.53 µM (active); in the assay on DIV17, 6.75 µM (active).
On to `CCOC(=O)C1=C[C@]2(CC)CCCN3CCc4c(n1c1ccccc41)[C@@H]32`, for which the Potency with DIV14 was 12 µM (active); in the assay on DIV17, 15.1 µM (active); in the assay with DIV30, 13.5 µM (active).
As to `COc1ccc2nc(S(=O)Cc3ncc(C)c(OC)c3C)[nH]c2c1` (stereo not given), the Potency entry in the assay with CP325, in the assay with CP335, in the assay on DFO2036, in the assay on DIV30, in the assay with Dd2 and in the assay with ECU was “inactive” in each case. Further, the Potency result in the assay on FAB9 is “inactive”. Further, the molecule was called inactive in the assay with CP329.
Regarding `OC(CN1CCC(Cc2ccc(F)cc2)CC1)c1ccc(Cl)cc1` (stereo not given), the Potency result with CP325 is “inactive”. In addition, in the assay on CP329, the molecule was classed as inactive. Also, the Potency in the assay on CP335 is 3.79 µM (active); with DIV14 it was 1.07 µM (active); in the assay on DIV17 it was 0.953 µM (active); in the assay on DIV30, 1.9 µM (active); in the assay with Dd2 it was 2.51 µM (active); in the assay on ECU, 1.58 µM (active).
For `C#Cc1cccc(Nc2ncnc3cc(OCCOC)c(OCCOC)cc23)c1`, the call with CP329 was inactive. In addition, the Potency is 8.49 µM (active) with DIV14 and 15.1 µM (active) in the assay on DIV17. In addition, the Potency entry in the assay with Dd2 and in the assay with FAB9 was “inactive” in each case.
